Source: PubChem BioAssay (National Center for Advancing Translational Sciences (NCATS))
G9a inh = inhibitors of human histone lysine methyltransferase G9a. G9a H3K9 monomethylation, AlphaScreen, 2 h. 350,000 compounds, 8.8% hits. Potency, µM (series often up to 102 µM), for the others: top-dose activity, negative = inhibition, usual class: inhibitors. AID 504332. Q96KQ7; note: % is set by controls: 0 for no effect and ±100 for the full control effect; nearly all actives have a fitted effect of over 75% in size
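AlphaScreen read-out: biotin-H3K9 peptide (500 nM) methylation by 20 nM enzyme with 20 uM SAM, 2 h at room temperature after 15 min compound preincubation; anti-monomethyl H3K9 antibody plus donor/acceptor beads, 10 min dark.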
L3MBTL1 block = inhibitors of human L3MBTL1; Q9Y468; AlphaScreen L3MBTL1–H3K9me1 peptide binding; Potency, µM (series often up to 57.1 µM), for inactives: at the highest dose activity, negative = inhibition, most hits filed as inhibitors; 230,000 compounds, 0.66% hits; note: % is set by controls: 0 for no effect and ±100 for the full control effect; nearly all actives have a fitted effect of over 60% in size
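Read-out is AlphaScreen signal from streptavidin donor and nickel chelate acceptor beads (10 ug/mL final each) bridging L3MBTL1 (50 nM) and biotinylated K9-monomethylated H3(1-15) peptide (75 nM), after 30 min compound exposure at room temperature.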
BAZ2B block = blocks human BAZ2B; AlphaScreen BAZ2B-H3K14Ac peptide displacement; Potency, µM (top dose mostly 114 µM), without a hit: at the highest dose activity change, negative = inhibition, usual class: inhibitors; 360,000 compounds, 4.4% hits; AID 504333; note: % is set by controls: 0 for no effect and ±100 for the full control effect; nearly all actives have a fitted effect of over 60% in size
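Protein-peptide AlphaScreen: BAZ2B 50 nM, b-H3K14Ac 50 nM, 1x PBS pH 7.4 + 0.01% Tween-20. Preincubation 30 min RT; cpd 30 min RT (top 110 uM); beads 20 min RT, light-protected.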
HP1b chromo inh = blocks HP1-beta chromodomain binding to methylated histone tails; P83916; AlphaScreen HP1-beta / biotin-H3K9me3 peptide binding; Potency, µM (top dose mostly 114 µM), inactives show at the highest dose activity change, negative = inhibition, hits mostly inhibitors; 390,000 compounds, 0.56% hits; AID 540317; note: nearly all actives have a fitted effect of over 70% in size
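AlphaScreen: HP1-beta (50 nM) preformed 30 min with biotin-H3(1-18)K9me3 peptide (50 nM) in PBS pH 7.4, 0.01% Tween-20. Compound added for 30 min at RT, then streptavidin donor/nickel chelate acceptor beads (10 ug/mL) for 30 min.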
JMJD2A Tudor inh = blocks the human JMJD2A Tudor domain; Potency, µM (titrated, usually from 114 µM), for inactives: top-dose activity change, negative = inhibition, usual class: inhibitors; AID 504339; 390,000 compounds, 4.4% hits; O75164; AlphaScreen JMJD2A-Tudor / H3K4me3 peptide binding; note: % is set by controls: 0 for no effect and ±100 for the full control effect; nearly all actives have a fitted effect of over 50% in size
* = called active by the depositor; u = inconclusive; x = no result given; [ ] = another dose, or the depositor's remark. An excerpt weighted towards active compounds, which were near 11% of everything screened. Calls come from the whole dose curve; as a rule, active = well fitted inhibition curve with a large enough effect; inconclusive = small, poorly fitted or top-dose-only effect; inactive = no such curve, though single readings can be large or run the other way. Potency is the fitted concentration of half-maximal effect.

SMILES	G9a inh	L3MBTL1 block	BAZ2B block	HP1b chromo inh	JMJD2A Tudor inh
CC1(C(=O)NNC(=O)c2ccc(=O)oc2)CC1Br (stereo not given)	50µM*	-25%	-1%	2%	-25%
COc1ccc(OC)c(NC(=S)Nc2ccccc2)c1	-49%	-7%	-33%	16%	-23%
COc1ccc(Cl)cc1NC(=O)Cn1cc(C(=O)c2ccncc2)c(=O)c2cc(C)ccc21	8%[59 µM]	x	0%	11%[57 µM]	-20%
S=c1[nH]nc(CN2CCCCC2)n1-c1ccc(Cl)cc1	18µM*	x	-22%	32%	5%
Clc1ccc(Cn2cccn2)cn1	21%	1%	4%	41%	4%
CC(=O)C1=C(O)C(=O)N(c2cccc(C(=O)O)c2)C1c1ccc(F)cc1 (stereo not given)	25µM*	-3%	u	18%	u
COc1cc2c(cc1OC)/C(=C/C(=O)c1ccc(OC)c([N+](=O)[O-])c1)NCC2	8%	x	-1%	15%	-22%
COCCNc1nc(-c2cc3ccccc3o2)cs1	u	-12%	u	-13%	-35%
CCCCn1c(C)csc1=Nc1cccnc1	u	-12%	u	-15%	-33%
COc1c(Br)cc(Br)cc1/C=N/NC(=O)c1cccnc1	-11%[59 µM]	4%	-4%	50%	-7%
CCn1nc(C)c(CNC(=O)c2ccc(OC3CCN(Cc4ccccn4)CC3)cc2)c1C	-5%	x	79µM*	11%	-10%
CCOC(=O)NC(=O)CSc1ccc(S(=O)(=O)N2CCCCC2)cn1	x	-5%	x	61%	-8%
Cc1cccc(C)c1NC(=O)CN(C)S(=O)(=O)c1ccc2[nH]c3c(c2c1)CCCC3	14µM*	x	40µM*	-8%	u
Cc1ccc(-n2c(SCC(=O)NCc3ccc(F)cc3)nc3c([nH]c4ccccc43)c2=O)cc1	-35%[59 µM]	x	-10%	21%[57 µM]	-16%
O=C(CSc1nc(-c2ccc(F)cc2)nc2c1Cc1ccccc1O2)Nc1cccc(C(=O)O)c1	7.9µM*	u	7.9µM*	u	10µM*
CC1=[N+](CC(=O)c2ccccc2)CCn2cccc21	32µM*	3%	-29%	33%	-17%
Clc1cccc(CSc2nnc(-c3cccnc3)n2Cc2ccco2)c1	u	-8%	6%	9%	-19%
O=C(C1COc2ccccc2O1)N(Cc1cccnc1)c1nc2ccc(F)cc2s1 (stereo not given)	5%[59 µM]	x	-3%	34%	-24%
O=C(Nc1cc(Cl)cc(Cl)c1)c1coc(=O)c(Br)c1	50µM*	u	56µM*	-11%	-32%
CC(=O)N1CCCC1c1nc2ccccc2n1Cc1cc(C)ccc1C (stereo not given)	-13%[59 µM]	x	u	28%	-23%
CN(c1ccccc1)S(=O)(=O)c1ccc(Cl)c(C(=O)Nc2ccc(N3CCOCC3)cc2)c1	50µM*	-20%	u	-4%	u
COc1ccc(-c2nc(CSc3nncn4c3cc3sccc34)c(C)o2)cc1OC	-46%[59 µM]	x	-23%	8%	-21%
COC(=O)c1cc(=O)n(CCc2ccccc2)c(=Nc2ccc(F)cc2)s1	7.1µM*	-9%	-38%	-8%	u
Cc1ccc(-c2c[n+](CC(=O)Nc3nc(-c4ccc(F)cc4)cs3)c3n2CCC3)cc1	45µM*	-7%	-37%	-18%	-31%
COc1ccc(OC)c(CNC(=O)CCc2c(C)nc3c(c2C)c(=O)n(C)c(=O)n3C)c1	-1%[59 µM]	x	-12%	28%	0%
Nc1nc(O)c(Sc2ccccc2[N+](=O)[O-])c(=O)[nH]1	40µM*	x	-5%	26%	-4%
COc1ccc(OCCOCCOc2ccc(C)cc2[N+](=O)[O-])cc1	19%[59 µM]	7%	9%	40%	-4%
Cc1ccccc1OCc1n[nH]c(=S)n1Cc1ccccc1	8.9µM*	-13%	-22%	-8%	-30%
Cc1ccc(NC(=O)CSc2nc(-c3cccs3)nc3cc(=O)[nH]n23)cc1	23%[59 µM]	x	79µM*	21%	-21%
